High-throughput results from PubChem BioAssay.
VACV Venus inh: inhibitors of vaccinia virus (Venus reporter). AID 720580. Potency, µM (series often up to 36.5 µM), actives largely listed as inhibitors. 330,000 tested, 0.46% active. Vaccinia virus Venus reporter expression, fluorescence; calls by dose curve; tested in A549 cells; also: nearly all actives have a fitted effect of over 30% in size
Tb PYK inh: T. brucei pyruvate kinase inhibition; 410,000 tested, 0.12% active; TbPYK enzyme, Kinase-Glo Plus ATP luminescence, 45 min; Potency, µM (highest dose often 76.8 µM), actives largely listed as inhibitors; also: nearly all actives have a fitted effect of over 50% in size
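Luminescent Kinase-Glo Plus end-point after 45 min room-temperature reaction of T. brucei pyruvate kinase started with 130 uM ADP (final). Buffer TEA 50 mM pH 7.2 with KCl, MgCl2, BSA, Tween-20; titration-based qHTS with fitted concentration-effect curves.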
AMA1-RON2 inh: disrupts binding of P. falciparum AMA1 to RON2; AlphaScreen AMA1-biotinylated RON2 peptide binding; Potency, µM (top dose mostly 58.2 µM), actives largely listed as inhibitors; 360,000 tested, 0.2% active; AID 720542; also: nearly all actives have a fitted effect of over 45% in size
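AMA1 (3D7) with his tag at 25 nM final met compounds first, then biotinylated RON2 peptide at 25 nM; detection used donor plus acceptor beads, 10 µg/mL apiece, read by AlphaScreen after 30 min at room temperature.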
LmPK inhibitor: blocks Leishmania mexicana pyruvate kinase activity. Q27686. purified LmPK, Kinase-Glo ATP luminescence, 1 h. Potency, µM (doses to about 57.5 µM), actives largely listed as inhibitors. 290,000 tested, 0.37% active. AID 1721
Target sequence (Q27686 whole entry, looked up): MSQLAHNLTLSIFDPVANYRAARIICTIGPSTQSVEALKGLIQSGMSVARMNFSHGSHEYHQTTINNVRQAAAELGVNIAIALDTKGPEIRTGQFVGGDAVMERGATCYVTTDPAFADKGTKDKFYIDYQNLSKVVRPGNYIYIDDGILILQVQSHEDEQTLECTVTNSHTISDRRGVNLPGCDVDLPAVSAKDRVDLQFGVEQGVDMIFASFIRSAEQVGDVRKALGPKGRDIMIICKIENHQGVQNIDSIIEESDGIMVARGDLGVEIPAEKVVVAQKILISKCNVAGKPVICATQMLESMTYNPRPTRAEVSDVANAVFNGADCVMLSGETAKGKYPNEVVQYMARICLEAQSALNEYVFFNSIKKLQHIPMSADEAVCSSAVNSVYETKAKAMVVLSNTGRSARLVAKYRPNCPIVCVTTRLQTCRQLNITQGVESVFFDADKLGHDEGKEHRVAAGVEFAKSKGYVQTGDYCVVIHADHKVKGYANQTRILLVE
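Screened at intermediate enzyme activity to detect both inhibitors and activators: LmPK at 0.1 nM, with a 0.5 nM enzyme column as activation reference. PEP 0.5 mM, ADP 0.1 mM; ATP detected by luminescence after 1 h.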
RE007 growth inh: less growth of the S. pombe RE007 Vpr strain | S. pombe RE007 Vpr strain, BacTiter-Glo ATP luminescence, 24 h | Potency, µM (titrated, usually from 92.2 µM), usual class: inhibitors | 360,000 tested, 0.21% active; active = well fitted falling curve with a large enough effect; inconclusive = small, poorly fitted or top-dose-only effect; inactive = no such curve, though single readings can be large or run the other way; also: nearly all actives have a fitted effect of over 50% in size
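Fission yeast RE007 carrying one integrated HIV-1 vpr copy, seeded at OD 0.01 in PMG+AL medium with 23 nL pinned compound. Grown 24 h at 30 degrees; viability read by BacTiter-Glo luminescence after 5 min.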
Vaccinia mCherry: vaccinia inhibition (mCherry reporter); Vaccinia virus mCherry reporter infection, fluorescence; Potency, µM (highest dose often 36.5 µM), most hits filed as inhibitors; 310,000 tested, 0.63% active; AID 720579; calls by dose curve; tested in A549 cells; also: nearly all actives have a fitted effect of over 35% in size
A number is an active result; [ ] = dose if it differs, or a comment. Compounds with a hit are over-represented: about 1.3% of the library has one in this group of screens. Unless noted, calls follow the shape of the dose curve; as a rule, active = well fitted curve in the direction sought with a large enough effect; inconclusive = small, poorly fitted or top-dose-only effect, or another doubt; inactive = no such curve, though single readings can be large; an effect the other way counts as inactive or inconclusive.

How did O=C(NCCc1c[nH]c2ccccc12)C(=O)NCC(c1cccnc1)N1CCN(c2ccccc2)CC1 (centres undefined) do in these assays?
VACV Venus inh: inconclusive; Tb PYK inh: inactive; AMA1-RON2 inh: inactive; LmPK inhibitor: inactive; RE007 growth inh: inactive; Vaccinia mCherry: 16µM

What do the screens show for `COc1cc(=O)n2c(c1C(=O)N(C)Cc1nonc1C)CCN(Cc1cc(C)ccc1C)CC2`?
VACV Venus inh: inactive; Vaccinia mCherry: inactive

What do the screens show for `Cn1nc(C(=O)Nc2nc(-c3ccccn3)cs2)c2ccccc2c1=O`?
VACV Venus inh: inactive; Tb PYK inh: inactive; AMA1-RON2 inh: inactive; RE007 growth inh: inactive; Vaccinia mCherry: inactive

How did Nc1ccccc1N=c1ssnc1Cl do in these assays?
VACV Venus inh: inactive; Tb PYK inh: inconclusive; AMA1-RON2 inh: inactive; LmPK inhibitor: inactive; RE007 growth inh: inactive; Vaccinia mCherry: inactive

How did COc1ccccc1C1CN(Cc2cccc3c2OCO3)Cc2ccccc2O1 (centres undefined) do in these assays?
VACV Venus inh: inactive; Vaccinia mCherry: inactive

What do the screens show for `Nc1ccc2nc(-c3ccc(O)cc3)sc2c1`?
VACV Venus inh: inactive; Tb PYK inh: inactive; Vaccinia mCherry: inactive

Results for COc1cc(CNc2ccc3[nH]c(=O)[nH]c3c2)cc(Br)c1OCc1ccccc1F ?
VACV Venus inh: inconclusive; Tb PYK inh: inactive; AMA1-RON2 inh: inactive; LmPK inhibitor: inactive; RE007 growth inh: inactive; Vaccinia mCherry: 6.31µM

Results for O=C(Cn1cncn1)N1CCOc2ccc(CN3CCN(c4ccccc4)CC3)cc2C1 ?
VACV Venus inh: inactive; Vaccinia mCherry: inactive

How did Oc1ccc(Nc2nc3ccccc3n3cnnc23)cc1 do in these assays?
VACV Venus inh: inactive; Tb PYK inh: inactive; Vaccinia mCherry: inactive

How did Cc1c(C(=O)NC(C)(C)C)sc2ncnc(NCCN(C)C)c12 do in these assays?
VACV Venus inh: inactive; Vaccinia mCherry: inactive

Results for Cc1c(Cl)cccc1NC(=O)COC(=O)c1c2c(nc3ccccc13)CCN(Cc1ccccc1)C2 ?
VACV Venus inh: inconclusive; Tb PYK inh: inactive; AMA1-RON2 inh: inactive; LmPK inhibitor: inactive; RE007 growth inh: inactive; Vaccinia mCherry: 11µM

What do the screens show for `COc1cc(/C=C/C(=O)c2ccc([N+](=O)[O-])o2)ccc1O`?
VACV Venus inh: inconclusive; Tb PYK inh: inactive; AMA1-RON2 inh: inactive; RE007 growth inh: 13µM; Vaccinia mCherry: inconclusive

What do the screens show for `O=C1C=C2C=C[C@@H]3C[C@@]2(O1)[C@H]1CCCCN31`?
VACV Venus inh: 14µM; Vaccinia mCherry: inconclusive

Results for N#C/C(C(N)=O)=c1/ccc2c(c1)N1C3=C(CCCC3)CC3CCCCC31N=2 (centres undefined) ?
VACV Venus inh: inactive; Tb PYK inh: inconclusive; AMA1-RON2 inh: inconclusive; LmPK inhibitor: 7.94µM; RE007 growth inh: inactive; Vaccinia mCherry: inactive

What do the screens show for `CCN(CC)c1ccc(NC2=C(Cl)C(=O)c3ccccc3C2=O)cc1`?
VACV Venus inh: inconclusive; Tb PYK inh: inactive; AMA1-RON2 inh: 6.31µM; LmPK inhibitor: inconclusive; RE007 growth inh: inconclusive; Vaccinia mCherry: inconclusive

How did COc1ccccc1N(C(C)=O)C1=C(Cl)C(=O)c2ccccc2C1=O do in these assays?
VACV Venus inh: inconclusive; Tb PYK inh: inconclusive; AMA1-RON2 inh: 13µM; RE007 growth inh: 13µM; Vaccinia mCherry: inconclusive

Results for CCOC(=O)C1CCCN(C(=O)c2cnn(-c3ncc4c(n3)-c3ccccc3CC4)c2C)C1 (centres undefined) ?
VACV Venus inh: inactive; Vaccinia mCherry: inactive

How did Cc1ccc(C(=O)Nc2ccc3c(c2)N(C)C(=O)c2ccccc2S3)cc1F do in these assays?
VACV Venus inh: inconclusive; Tb PYK inh: inactive; Vaccinia mCherry: inconclusive

How did COc1ccc(N2C(=O)NC(=O)/C(=C\c3ccc([N+](=O)[O-])s3)C2=O)cc1 do in these assays?
VACV Venus inh: inactive; Tb PYK inh: inconclusive; AMA1-RON2 inh: inactive; LmPK inhibitor: inactive; RE007 growth inh: inactive; Vaccinia mCherry: inactive

Results for CCOc1cc(/C=N/NC(N)=S)cc(Br)c1OCc1ccccc1C ?
Tb PYK inh: inactive; AMA1-RON2 inh: inactive; LmPK inhibitor: inactive; RE007 growth inh: inactive

How did COc1cccc2sc(N3CCN(C(=O)c4ccc([N+](=O)[O-])o4)CC3)nc12 do in these assays?
VACV Venus inh: 13µM; Tb PYK inh: inactive; AMA1-RON2 inh: inactive; RE007 growth inh: inconclusive; Vaccinia mCherry: 8.9µM

How did COc1ccc(OC)c(-c2cc(C3CCN(c4cc(Cl)nc(N)n4)CC3)[nH]n2)c1 do in these assays?
VACV Venus inh: inconclusive; Tb PYK inh: inactive; AMA1-RON2 inh: inactive; LmPK inhibitor: inactive; RE007 growth inh: inactive; Vaccinia mCherry: 13µM

What do the screens show for `Cc1cc(CC(C)CC(C)(C)C)n(O)c(=O)c1` (centres undefined)?
VACV Venus inh: inconclusive; Tb PYK inh: inactive; Vaccinia mCherry: 1µM

What do the screens show for `Cc1oc(-c2cccc(NC(=O)C3CCCN(C)C3)c2)nc1CNC(=O)c1coc2c1C(=O)CCC2` (centres undefined)?
VACV Venus inh: inactive; Vaccinia mCherry: inactive

How did CCCCNC(=O)c1sc2ncnc(NCC3CCCO3)c2c1C (centres undefined) do in these assays?
VACV Venus inh: inactive; Vaccinia mCherry: inactive

How did Nc1ccccc1C(=O)/C=C/c1ccc2c(c1)OCO2 do in these assays?
VACV Venus inh: inconclusive; Tb PYK inh: inactive; AMA1-RON2 inh: inconclusive; LmPK inhibitor: 14µM; RE007 growth inh: inconclusive; Vaccinia mCherry: inconclusive

Results for O=c1c2ccccc2sc2c(CO)ccc(NCCN3CCCCC3)c12 ?
VACV Venus inh: 10µM; Tb PYK inh: inactive; AMA1-RON2 inh: inactive; RE007 growth inh: inactive; Vaccinia mCherry: inconclusive

Results for CCOc1cc(CNc2ccc(N3CCCCC3)cc2)cc(Br)c1OCC(=O)NC(C)(C)C ?
VACV Venus inh: inactive; Tb PYK inh: inactive; AMA1-RON2 inh: 20µM; LmPK inhibitor: inactive; Vaccinia mCherry: inactive

Results for Cc1c(/C=N\NC(=O)c2ccc(F)cc2)cnn1C ?
VACV Venus inh: inactive; Tb PYK inh: inactive; AMA1-RON2 inh: inactive; LmPK inhibitor: inactive; RE007 growth inh: inactive; Vaccinia mCherry: inactive

What do the screens show for `CCCCCCCCCCCCCC[n+]1ccc(C)cc1`?
Tb PYK inh: inactive

How did CC(C)C(NS(C)(=O)=O)c1nnc2n1CCN(Cc1ccc(Cl)cc1)CC2 (centres undefined) do in these assays?
VACV Venus inh: inactive; Vaccinia mCherry: inactive

How did O=C(N/N=C/c1ccco1)C1CC1c1ccccc1 (centres undefined) do in these assays?
VACV Venus inh: inactive; Tb PYK inh: inactive; AMA1-RON2 inh: inactive; LmPK inhibitor: inactive; RE007 growth inh: inactive; Vaccinia mCherry: inactive

What do the screens show for `COc1cccc(N2CCN(C3CC(=O)N(c4ccc(F)c(Cl)c4)C3=O)CC2)c1` (centres undefined)?
VACV Venus inh: inactive; Tb PYK inh: inactive; AMA1-RON2 inh: inactive; LmPK inhibitor: inactive; RE007 growth inh: 28.2µM; Vaccinia mCherry: inactive
